# Reference: PubChem BioAssay (NCATS)
# Inconclusive results are not listed. A call without a number means that no potency is given here. Activity calls are given as the source filed them. Unless noted, calls come from the whole dose curve; as a rule, active = well fitted inhibition curve with a large enough effect; inconclusive = small, poorly fitted or top-dose-only effect; inactive = no such curve, though single readings can be large or run the other way.
# Tests used:
# [1] = High-throughput drug toxicity screening in the BPDCN cell line Gen2.2 (AID 1224824; call rule not given here;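 note: cells exposed to compounds for 48 h before reading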); settings: Gen2.2 BPDCN cells; at 45.8 µM (top of the series)
# How it was run: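 CellTiter-Glo luminescence read after 48 h compound exposure at 37 C defines viability; percent activity set with DMSO as 100% and bortezomib (9.2 uM final) as 0%. 500 exponentially growing cells per well, RPMI plus 10% FBS.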
# [2] = High-throughput drug toxicity screening in the BPDCN cell line Cal-1 (AID 1224825; call rule not given here); settings: Cal-1 BPDCN cell viability, qHTS; at 45.8 µM (top of the series)
# How it was run: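 500 Cal-1 cells/well, RPMI + glutamine + 10% FBS (phenol red-free); cpd added by pin tool; 48 h, 37C, 5% CO2; CTG 15 min RT, lumi read. Normalised: DMSO 100%, bortezomib 9.2 uM 0%.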
# [3] = qHTS assay for measurement of the activity of small molecule inhibitors on Zika virus induced Caspase-3 activity in human iPSC derived neural progenitor cells (hNPCs) (AID 1224857); note: nearly all actives have a fitted effect of over 65% in size; note: potency is the fitted concentration of half-maximal effect
# How it was run: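 Quantitative HTS format: human iPSC neural progenitors, 1 h compound pretreatment, ZIKV 2 FFU/cell for 6 h at 37 C. Percent inhibition derived from luminescent caspase-3/7 signal between uninfected and infected controls.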
# [4] = qHTS assay for measurement of the activity of small molecule inhibitors on Zika virus induced Caspase-3 activity in human astrocytoma cells (AID 1224859)
# How it was run: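 Readout is luminescence from Caspase-Glo 3/7 added after a 6 h ZIKV infection (2 FFU/cell) of compound-pretreated (1 h) SNB-19 cells; data expressed as % inhibition versus uninfected and infected wells.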
# [5] = qHTS Screen of the MIPE 4.0 Collection Against Ewings Sarcoma (EW8) (AID 1259255); note: nearly all actives have a fitted effect of over 35% in size; note: potency is the fitted concentration of half-maximal effect
# How it was run: (§1)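 CellTiter-Glo luminescence after 48 h compound exposure (titration) gave viability; percent activity used DMSO-treated cells as no inhibition and medium-only wells as full inhibition. Cells grown in RPMI/5% FBS, dosed 4 h post-seeding.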
# [6] = qHTS Screen of the MIPE 4.0 Collection Against Ewings Sarcoma (RDES) (AID 1259252); note: nearly all actives have a fitted effect of over 35% in size; note: potency is the fitted concentration of half-maximal effect
# How it was run: as §1
# [7] = qHTS Screen of the MIPE 4.0 Collection Against Ewings Sarcoma (TC71) (AID 1259253); note: nearly all actives have a fitted effect of over 40% in size; note: potency is the fitted concentration of half-maximal effect
# How it was run: as §1
SMILES,"cell viability, % of control (lower = more cytotoxic) [1] [%]",viability (% of control) [2] [%],Potency [3],Potency [4],Potency [5],Potency [6],Potency [7]
O=C(Oc1ccc([N+](=O)[O-])cc1)N1CCN(Cc2cccc(Oc3ccccc3)c2)CC1,151,54.4,inactive,inactive,inactive,,
C[C@]12CC[C@@H]3[C@@H](CCC4=CC(=O)CC[C@@H]43)[C@@H]1CC[C@@H]2OC(=O)CCc1ccccc1,119,104,,inactive,,inactive,9.35 µM (active)
c1cc2c(cc1[C@H]1OC[C@H]3[C@H]1CO[C@H]3c1ccc3c(c1)OCO3)OCO2,197,91,inactive,inactive,inactive,,
c1ccc2c(CN3CCNCC3)cccc2c1,112,99,inactive,inactive,inactive,,inactive
COc1cc([C@@H]2c3cc4c(cc3[C@@H](O)C3COC(=O)C32)OCO4)cc(OC)c1O (some centres undefined),6.47,5.19,inactive,inactive,0.0264 µM (active),,
Oc1ccc2c3c1O[C@H]1c4[nH]c5c(c4C[C@@]4(O)[C@@H](C2)N(CC2CC2)CC[C@]314)C[C@@]1(O)[C@H]2Cc3ccc(O)c4c3[C@@]1(CCN2CC1CC1)[C@H]5O4,143,119,inactive,inactive,inactive,,inactive
CCN(CC)C(=O)c1ccc(C2=CC3(CCNCC3)Oc3cccc(O)c32)cc1,122,79,inactive,inactive,inactive,,
CCNC(=O)C[C@@H]1N=C(c2ccc(Cl)cc2)c2cc(OC)ccc2-n2c(C)nnc21,12.3,7.23,,inactive,7.43 µM (active),3.32 µM (active),2.96 µM (active)
COc1ccc(CC2NCCc3cc(OC)c(OC)cc32)cc1OC (centres undefined),150,102,inactive,inactive,inactive,,
CC1=NN=C(c2ccc(N)cc2)c2cc3c(cc2C1)OCO3,244,12.1,inactive,inactive,inactive,,
Cc1ccccc1-n1c(Cn2ncc3c(N)ncnc32)nc2cccc(C)c2c1=O,28.1,17.1,inactive,inactive,26.4 µM (active),,
C[C@@]12OC(=O)[C@]1([C@@H](O)[C@@H]1C=CCCC1)NC(=O)[C@H]2CCCl,5.68,3.86,inactive,inactive,0.0264 µM (active),,
C[C@H]([C@H](O)CCC(C)(C)O)[C@H]1CC[C@@]2(O)C3=CC(=O)[C@@H]4C[C@@H](O)[C@@H](O)C[C@]4(C)[C@@H]3CC[C@]12C,127,110,inactive,inactive,inactive,,
CC(=O)OCC1=C(C(=O)O)N2C(=O)[C@@H](N)[C@@H]2SC1,68.5,15.5,,inactive,inactive,inactive,inactive
CC(=O)O[C@@]12CO[C@H]1C[C@H](O)[C@@]1(C)C(=O)[C@H](O)C3=C(C)[C@@H](O)C[C@@](O)([C@@H](OC(=O)c4ccccc4)[C@@H]21)C3(C)C,42,20.6,inactive,inactive,2.35 µM (active),,23.5 µM (active)
CC1(N2CCC(n3c([C@@H]4CCCNC4)nc4ccccc43)CC2)CCCCCCC1,17.2,5.69,inactive,inactive,10.5 µM (active),,
CC(C)[C@]12O[C@@H]1[C@@H]1O[C@]13[C@]1(O[C@H]1C[C@@H]1C4=C(CC[C@@]13C)C(=O)OC4)[C@H]2O,4.5,2.1,inactive,inactive,inactive,,inactive
Cc1c(N)nc([C@H](CC(N)=O)NC[C@@H](N)C(N)=O)nc1C(=O)N[C@H](C(=O)N[C@@H](C)[C@H](O)[C@@H](C)C(=O)N[C@@H](C(=O)NCCc1nc(-c2nc(C(=O)NCCC[S+](C)C)cs2)cs1)[C@@H](C)O)C(O[C@H]1O[C@H](CO)[C@H](O)[C@@H](O)[C@@H]1O[C@H]1O[C@H](CO)[C@@H](O)[C@H](OC(N)=O)[C@H]1O)c1cnc[nH]1 (some centres undefined),132,16,inactive,inactive,0.264 µM (active),,0.526 µM (active)
COc1ccc(N(C(=O)Oc2c(C)cccc2C)c2ccnc(Nc3ccc(N4CCN(C)CC4)cc3)n2)c(OC)c1,137,13.7,inactive,inactive,2.64 µM (active),,2.35 µM (active)
CCOC(=O)c1c(C(C#N)=CN)c2ccc(Cl)c(Cl)c2n1C,130,94.3,inactive,inactive,inactive,,inactive
O=[N+]([O-])c1ncc[nH]1,102,122,inactive,inactive,inactive,,inactive
CC(C)N(CCNC(=O)CN1CCCC1=O)C(C)C,108,111,inactive,inactive,inactive,,

SMILES,"cell viability, % of control (lower = more cytotoxic) [1] [%]",viability (% of control) [2] [%],Potency [3],Potency [4],Potency [5],Potency [6],Potency [7]
CC=C(C)C(=O)N[C@@H](c1ccccc1)[C@@H](O)C(=O)O[C@H]1C[C@@]2(O)[C@@H](OC(=O)c3ccccc3)[C@@H]3[C@]4(OC(C)=O)CO[C@@H]4C[C@H](O)[C@@]3(C)C(=O)[C@H](OC(C)=O)C(=C1C)C2(C)C,47,19.1,inactive,inactive,inactive,,
CC[C@H]1C=CC=CC[C@@H](C)[C@H](O)[C@@](C)(O)C(=O)[C@@H](C)[C@H](O)[C@@H](C)C(=O)[C@@H](C)[C@H](O)[C@@H](C)C=CC(=O)O[C@@H]2[C@@H](C)[C@H](CC1)O[C@]1(CC[C@H](C)[C@H](C[C@@H](C)O)O1)[C@H]2C,8.73,6.39,inactive,inactive,4.69 µM (active),,0.0118 µM (active)
CO[C@H]1CCC(O[C@H]2C[C@H]([C@]3(C)CC[C@]4(C[C@H](O)[C@@H](C)[C@@H]([C@@H](C)C=C(C)C(=O)[C@H](C)C[C@H](C)C(=O)O)O4)O3)O[C@]3(O[C@@H]([C@H]4O[C@@](O)(CO)[C@H](C)C[C@H]4C)C[C@H]3C)[C@H]2C)O[C@H]1C (some centres undefined),92,72.5,inactive,inactive,0.372 µM (active),,0.332 µM (active)
CCN1C[C@]2(OC(=O)c3ccccc3NC(C)=O)CC[C@H](OC)[C@@]34[C@H]5CC6[C@@H](OC)C[C@](O)(C(C[C@@H]23)[C@@H]14)[C@@]5(O)[C@@H]6OC,137,108,,inactive,inactive,inactive,
Cc1c(C(=O)c2cccc3ccccc23)c2cccc3c2n1[C@H](CN1CCOCC1)CO3,17.7,40,inactive,inactive,26.4 µM (active),,26.4 µM (active)
CN(C)[C@@H]1C(=O)C(C(N)=O)=C(O)[C@@]2(O)C(=O)C3=C(O)c4c(O)cccc4[C@@](C)(O)[C@H]3[C@H](O)[C@@H]12,109,100,inactive,inactive,inactive,,
COC[C@H]1OC(=O)c2coc3c2[C@@]1(C)C1=C(C3=O)[C@@H]2CC[C@H](O)[C@@]2(C)C[C@@H]1OC(C)=O,5.55,9.36,inactive,inactive,6.62 µM (active),,
C[C@]12CC[C@H](O)CC1=CC[C@H]1[C@H]3CCC(=O)[C@@]3(C)CC[C@@H]12,136,104,inactive,inactive,16.6 µM (active),,
CSCC[C@@H](NC(=O)[C@@H](Cc1ccccc1)NC(=O)CNC(=O)CNC(=O)[C@@H](N)Cc1ccc(O)cc1)C(=O)O,140,134,,inactive,inactive,inactive,inactive
CC(N[C@H]1C[C@H]1c1ccccc1)c1ccc2c(c1)OCCO2 (some centres undefined),154,96.1,inactive,inactive,inactive,,
O=c1cccc2n1CC1CNC[C@H]2C1,51.5,13.3,inactive,inactive,inactive,,
CCCN1CCO[C@@H]2c3cc(O)ccc3OC[C@@H]21,209,16.6,,inactive,,inactive,inactive
COC(=O)[C@@H](N)CCCN=C(N)N[N+](=O)[O-],113,132,inactive,inactive,inactive,,inactive
C[C@]12CC[C@H]3[C@@H](CCC4=CC(=O)CC[C@@]43C)[C@H]1CC[C@H]2OC(=O)CCC1CCCC1,94,104,inactive,inactive,inactive,,
C[C@]12COC(=O)C[C@@H]1CC[C@@H]1[C@H]2CC[C@@]2(C)[C@H]1CC[C@]2(C)O,122,111,inactive,inactive,inactive,,
CC(C)N[C@@H]1CCn2c(=O)[nH]c3cccc(c32)[C@@H]1O,22.6,7.1,16.6 µM (active),inactive,7.43 µM (active),,
CN[C@@H]1Cc2cccc3[nH]c(=O)n(c23)C1,231,119,inactive,inactive,inactive,,inactive
NC(N)=NOCCC(N)C(=O)O (centres undefined),,,inactive,inactive,,,
C1CCC(NC2CCCCC2)CC1,,,inactive,inactive,,,
CCC(=O)O[C@@H]1C=C2CCC3C(CCC4(C)C3CC[C@@H]4OC(=O)CC)C2CC1 (some centres undefined),,,inactive,inactive,,,
CCO/N=C(\CC)C1=C(O)CC(c2c(C)cc(C)cc2C)CC1=O (centres undefined),,,inactive,inactive,,,
